Experimental data published in PubChem BioAssay AID1159580 (chemical genetic matrix, 2015).
The whole screen tested about 5,500 compounds, of which about 2,000 (36%) were called active. Roughly 18% stayed inconclusive and do not appear here. No stated cut-off is given here; in the data, active means normalized growth mostly below about 0.91 (no sharp cut-off); inconclusive means no clear call, values can overlap the other calls; inactive means mostly above about 0.92. The list shows a part of the results.

Test: chemical genetic growth profiling, strain panel (AID 1159580);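 further: tested at 20 µM; growth read once vehicle control cultures reached saturation at 30 °C; 1 = growth at the plate median or of vehicle wells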
Conditions: growth OD

Measured: normalized growth

COc1ccc([C@@H]2CC(=O)c3c(O)cc(O)cc3O2)cc1O
inactive: S. cerevisiae deletion strains, locus YJR043C, strain POL32, stronger effect = lower value 0.966 | S. cerevisiae deletion strains, locus YJR066W, strain TOR1, stronger effect = lower value 0.95 | S. cerevisiae deletion strains, locus YJR075W, strain HOC1, stronger effect = lower value 1.03 | S. cerevisiae deletion strains, locus YKL009W, strain mrt4, stronger effect = lower value 1.01 | S. cerevisiae deletion strains, locus YKL068W, stronger effect = lower value 0.998 | S. cerevisiae deletion strains, locus YKL085W, strain MDH1 (second series), stronger effect = lower value 0.99 | S. cerevisiae deletion strains, locus YKL085W, strain MDH1, stronger effect = lower value 0.99 | S. cerevisiae deletion strains, locus YKL160W, strain elf1, stronger effect = lower value 0.954 | S. cerevisiae deletion strains, locus YKR001C, strain vps1, stronger effect = lower value 1 | S. cerevisiae deletion strains, locus YKR026C, strain gcn3, stronger effect = lower value 0.982 | S. cerevisiae deletion strains, locus YKR091W, strain srl3, stronger effect = lower value 0.973 | S. cerevisiae deletion strains, locus YLL001W, strain dnm1, stronger effect = lower value 0.947 | S. cerevisiae deletion strains, locus YLL026W, stronger effect = lower value 0.993 | S. cerevisiae deletion strains, locus YLL041C, strain sdh2, stronger effect = lower value 0.982 | S. cerevisiae deletion strains, locus YLR027C, strain aat2, stronger effect = lower value 1 | S. cerevisiae deletion strains, locus YLR039C, strain RIC1, stronger effect = lower value 1.06 | S. cerevisiae deletion strains, locus YLR058C, strain SHM2, stronger effect = lower value 1.01 | S. cerevisiae deletion strains, locus YLR102C, strain apc9, stronger effect = lower value 1.01 | S. cerevisiae deletion strains, locus YLR113W, strain HOG1, stronger effect = lower value 1.02 | S. cerevisiae deletion strains, locus YLR221C, strain rsa3, stronger effect = lower value 0.959 | S. cerevisiae deletion strains, locus YLR258W, strain gsy2, stronger effect = lower value 0.977 | S. cerevisiae deletion strains, locus YLR262C, strain YPT6 (second series), stronger effect = lower value 0.972 | S. cerevisiae deletion strains, locus YLR262C, strain YPT6, stronger effect = lower value 1.03 | S. cerevisiae deletion strains, locus YLR268W, strain sec22, stronger effect = lower value 1.06 | S. cerevisiae deletion strains, locus YLR320W, strain mms22, stronger effect = lower value 0.93 | S. cerevisiae deletion strains, locus YLR330W, strain CHS5, stronger effect = lower value 1.01 | S. cerevisiae deletion strains, locus YLR342W, strain FKS1 (second series), stronger effect = lower value 0.979 | S. cerevisiae deletion strains, locus YLR342W, strain FKS1, stronger effect = lower value 0.976 | S. cerevisiae deletion strains, locus YLR357W, strain rsc2, stronger effect = lower value 0.953 | S. cerevisiae deletion strains, locus YLR370C, strain arc18, stronger effect = lower value 0.97 | S. cerevisiae deletion strains, locus YLR371W, strain rom2, stronger effect = lower value 1.01 | S. cerevisiae deletion strains, locus YLR384C, strain iki3, stronger effect = lower value 0.972 | S. cerevisiae deletion strains, locus YLR418C, strain cdc73, stronger effect = lower value 0.937 | S. cerevisiae deletion strains, locus YML016C, strain PPZ1, stronger effect = lower value 1 | S. cerevisiae deletion strains, locus YML032C, strain rad52, stronger effect = lower value 0.991 | S. cerevisiae deletion strains, locus YML120C, strain ndi1, stronger effect = lower value 0.974 | S. cerevisiae deletion strains, locus YML124C, strain tub3, stronger effect = lower value 1.01 | S. cerevisiae deletion strains, locus YMR058W, strain fet3, stronger effect = lower value 0.969 | S. cerevisiae deletion strains, locus YMR078C, strain ctf18, stronger effect = lower value 1.01 | S. cerevisiae deletion strains, locus YMR125W, strain sto1, stronger effect = lower value 0.96 | S. cerevisiae deletion strains, locus YMR129W, stronger effect = lower value 0.988 | S. cerevisiae deletion strains, locus YMR205C, strain PFK2, stronger effect = lower value 0.952 | S. cerevisiae deletion strains, locus YMR223W, strain ubp8, stronger effect = lower value 0.978 | S. cerevisiae deletion strains, locus YMR231W, strain pep5, stronger effect = lower value 0.98 | S. cerevisiae deletion strains, locus YMR263W, strain SAP30, stronger effect = lower value 1.03 | S. cerevisiae deletion strains, locus YMR307W, strain GAS1, stronger effect = lower value 0.952 | S. cerevisiae deletion strains, locus YNL067W, strain RPL9B, stronger effect = lower value 1.03 | S. cerevisiae deletion strains, locus YNL071W, strain lat1, stronger effect = lower value 0.979 | S. cerevisiae deletion strains, locus YNL183C, strain NPR1, stronger effect = lower value 0.944 | S. cerevisiae deletion strains, locus YNL209W, strain ssb2, stronger effect = lower value 0.986 | S. cerevisiae deletion strains, locus YNL233W, strain BNI4, stronger effect = lower value 1 | S. cerevisiae deletion strains, locus YNL248C, strain rpa49, stronger effect = lower value 0.97 | S. cerevisiae deletion strains, locus YNL250W, strain rad50, stronger effect = lower value 1.02 | S. cerevisiae deletion strains, locus YNL271C, strain bni1, stronger effect = lower value 1.01 | S. cerevisiae deletion strains, locus YNL298W, strain CLA4, stronger effect = lower value 1.02 | S. cerevisiae deletion strains, locus YNL307C, strain MCK1, stronger effect = lower value 1.01 | S. cerevisiae deletion strains, locus YNL322C, strain KRE1 (second series), stronger effect = lower value 0.987 | S. cerevisiae deletion strains, locus YNR049C, strain mso1, stronger effect = lower value 0.973 | S. cerevisiae deletion strains, locus YNR052C, strain pop2, stronger effect = lower value 1.02 | S. cerevisiae deletion strains, locus YOL012C, strain htz1 1.12 | S. cerevisiae deletion strains, locus YOL147C, strain pex11, stronger effect = lower value 0.998 | S. cerevisiae deletion strains, locus YOR001W, strain rrp6, stronger effect = lower value 0.988 | S. cerevisiae deletion strains, locus YOR061W, strain CKA2, stronger effect = lower value 1 | S. cerevisiae deletion strains, locus YOR069W, strain VPS5, stronger effect = lower value 1 | S. cerevisiae deletion strains, locus YOR070C, strain gyp1, stronger effect = lower value 0.975 | S. cerevisiae deletion strains, locus YOR080W, strain dia2, stronger effect = lower value 0.979 | S. cerevisiae deletion strains, locus YOR083W, strain WHI5, stronger effect = lower value 0.934 | S. cerevisiae deletion strains, locus YOR106W, strain vam3, stronger effect = lower value 0.946 | S. cerevisiae deletion strains, locus YOR136W, strain idh2, stronger effect = lower value 1.01 | S. cerevisiae deletion strains, locus YOR144C, strain elg1, stronger effect = lower value 0.999 | S. cerevisiae deletion strains, locus YOR184W, strain ser1, stronger effect = lower value 0.986 | S. cerevisiae deletion strains, locus YOR231W, strain MKK1, stronger effect = lower value 1.02 | S. cerevisiae deletion strains, locus YOR265W, strain rbl2, stronger effect = lower value 0.983 | S. cerevisiae deletion strains, locus YOR270C, strain vph1, stronger effect = lower value 0.933 | S. cerevisiae deletion strains, locus YOR290C, strain snf2, stronger effect = lower value 0.924 | S. cerevisiae deletion strains, locus YOR316C, strain cot1, stronger effect = lower value 1 | S. cerevisiae deletion strains, locus YPL051W, strain arl3, stronger effect = lower value 0.967 | S. cerevisiae deletion strains, locus YPL055C, strain LGE1, stronger effect = lower value 1.02 | S. cerevisiae deletion strains, locus YPL078C, strain atp4, stronger effect = lower value 0.952 | S. cerevisiae deletion strains, locus YPL106C, strain sse1, stronger effect = lower value 0.965 | S. cerevisiae deletion strains, locus YPL240C, strain hsp82, stronger effect = lower value 0.997 | S. cerevisiae deletion strains, locus YPL256C, strain CLN2, stronger effect = lower value 1.03 | S. cerevisiae deletion strains, locus YPR119W, strain clb2, stronger effect = lower value 1.01 | S. cerevisiae deletion strains, locus YPR141C, strain kar3, stronger effect = lower value 1.01 | S. cerevisiae deletion strains, locus YPR163C, strain tif3, stronger effect = lower value 1.01 | S. cerevisiae deletion strains, locus YPR167C, strain met16, stronger effect = lower value 1 | S. cerevisiae deletion strains, strain wtn01, stronger effect = lower value 1.03 | S. cerevisiae strains, strain wild type, stronger effect = lower value 1.01
